In the library only some 2.4% were active in any assay of this set; here they are far more common.
D2 PAM-1: positive allosteric modulators of human D2 dopamine receptor | P14416 | potentiation, % at 10 µM | HEK293 T-REx D2, calcium flux, EC20 dopamine potentiation | 0.34% of 340,000 active;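 active means potentiation over 3 SD above the plate norm, cut at about 30% in these data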
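Potentiation of an EC20 dopamine calcium response measured kinetically over 180 s, after a preceding 180 s compound-only read flagging agonists. Cells: inducible Hek293 Trex D2 line, 4000/well, cultured overnight at 30 C before dye loading.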
D2 antag: D2 dopamine receptor (human) antagonism. P14416. HEK293 TREx D2 cells, calcium flux, dopamine EC80. inhibition, % at 10 µM. 2% of 340,000 active; in the data active means inhibition above about 30%; inactive means below that, where a call was filed
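HEK293 T-REx D2 cells, tet-induced, calcium dye no-wash. Cpd pintool add, 180 s kinetic, then EC80 DA, 180 s kinetic. Ca flux read.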
D2 PAM-2: potentiates the human D2 dopamine receptor allosterically; DiscoveRx D2 beta-arrestin cells, luminescence, 90 min; 100% = 57 uM dopamine signal; 0.23% of 360,000 active; potentiation, % (test concentration not listed); P14416; AID 624464; in the data active means potentiation above about 50%; inconclusive means mostly about 30% to 49%
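PathHunter D2 cells, attached overnight at 37 deg C, received compound in DMSO plus dopamine at EC20 (50 nM final) for 90 min at 37 deg C. Beta-arrestin recruitment was read as luminescence after 1 h with detection reagent at ambient temperature.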
D2 ag-1: agonists of human D2 dopamine receptor (beta-arrestin) | P14416 | DiscoveRx PathHunter D2 beta-arrestin, luminescence, 90 min; 100% = 57 uM dopamine signal | activation, % (concentration not given with the values) | 0.084% of 360,000 active | AID 624465; in the data active means activation above about 40%; inconclusive means between about 15% and that limit
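Agonist mode: compounds alone added to overnight-plated D2 PathHunter cells for 90 min at 37 C, with 57 uM final dopamine (EC100) defining full response. Beta-arrestin recruitment detected by chemiluminescent reagent, read after 1 h at ambient temperature.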
D2 ag-2: agonists of human D2 dopamine receptor | AID 485358 | activation, % at 2 µM | HEK293 T-REx D2 cells, calcium flux agonist mode | 0.53% of 340,000 active;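 active means activation over 3 SD above normal in the single-dose calcium agonist read, cut at about 30% in these data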
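In this primary screen, compounds producing a positive calcium signal within 180 s of addition to tetracycline-induced, force-coupled HEK293 Trex D2 cells are flagged; cells are dye-loaded with a no-wash calcium kit beforehand.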
D3 arrestin ag: confirmation of human D3 dopamine receptor agonists, beta-arrestin | DiscoveRx D3 beta-arrestin cells, luminescence, 90 min | 4% of 2,300 active | Potency, µM (doses to about 76.9 µM), actives largely listed as activators | shares compounds with D2 ag-2; further: nearly all actives have a fitted effect of over 70% in size
Target sequence (P35462 whole entry, looked up): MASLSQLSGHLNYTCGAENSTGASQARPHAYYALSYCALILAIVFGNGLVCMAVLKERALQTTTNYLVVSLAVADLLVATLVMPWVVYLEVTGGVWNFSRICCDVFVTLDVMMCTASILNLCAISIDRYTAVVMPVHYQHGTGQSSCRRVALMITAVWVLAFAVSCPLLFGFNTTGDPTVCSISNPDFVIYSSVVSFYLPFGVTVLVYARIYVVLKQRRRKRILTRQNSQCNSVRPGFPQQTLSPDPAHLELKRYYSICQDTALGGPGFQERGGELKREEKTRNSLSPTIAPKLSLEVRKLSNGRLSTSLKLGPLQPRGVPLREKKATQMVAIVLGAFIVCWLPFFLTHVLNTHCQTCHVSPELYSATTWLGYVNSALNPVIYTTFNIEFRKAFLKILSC
D2 ag-3: counter-screen for D3 agonists: human D2 dopamine receptor agonism; DiscoveRx PathHunter D2 beta-arrestin, luminescence, 90 min; response scale: percent relative to full dopamine signal; 5.9% of 2,300 active; shares compounds with D2 ag-2; Potency, µM (series often up to 76.9 µM), usual class: activators; further: nearly all actives have a fitted effect of over 70% in size
A number is an active result; – = inactive; ? = inconclusive; · = no result given. Unless noted, the call rests on the fitted dose curve; in most records, active means well fitted activation curve with a large enough effect; inconclusive means small, poorly fitted or top-dose-only effect; inactive means flat fitted curve, though single readings scatter.

SMILES | D2 PAM-1 | D2 antag | D2 PAM-2 | D2 ag-1 | D2 ag-2 | D3 arrestin ag | D2 ag-3
COc1ccc(NC(=O)C(=O)NCCN2CCN(C(=O)c3cccs3)CC2)cc1 | – | 44 | – | – | – | ? | –
C=CCC(=O)NC1CC(C)(C)Cc2c1cnn2-c1ccc(C)cc1 (stereo unspecified) | – | – | – | – | 72.1 | – | –
COc1cccc(CN2CCN(C(=O)c3ccco3)CC2)c1 | – | 82 | ? | 70 | 84 | – | 8.9µM
Cc1ccccc1C(=O)NNC(=O)c1cc(S(=O)(=O)N2CCOCC2)ccc1C | – | – | – | – | – | – | –
CN(Cc1ccccc1)C(=O)c1nc2ccccn2c1CNCCOc1cccnc1 | – | – | – | – | 41 | – | –
CN1/C(=C/C=C(/C#N)C(N)=O)C(C)(C)c2ccccc21 | · | · | – | – | · | · | ·
O=C(c1ccco1)N1CCN(Cc2cccc([N+](=O)[O-])c2)CC1 | – | – | – | – | 37 | – | –
CCCCN(CC)CCCNC(=O)C1CCN(c2nc3ccc(CC)cc3s2)CC1 | – | · | · | · | – | · | ·
CCOC(=O)C1=C(C)N(CCCCCC(=O)O)C(=O)NC1c1cccc([N+](=O)[O-])c1 (stereo unspecified) | – | – | – | – | – | · | ·
CCS(=O)(=O)NCCc1sc2nc(-c3ccc(OC)cc3)nn2c1C | – | · | · | · | – | · | ·
CCOC(=O)N1CCN(C2OC(=O)c3ccccc32)CC1 (stereo unspecified) | – | – | – | – | – | · | ·
Fc1ccccc1CN1CCN(c2ncccn2)CC1 | – | 84.1 | ? | 98.1 | 84.5 | ? | 7.94µM
Cn1c(CC(=O)NNC(=O)c2ccccc2[N+](=O)[O-])nc2ccccc21 | – | – | – | – | – | – | –
O=C(N/C(=C/c1ccc(F)cc1)C(=O)N1CCOCC1)c1ccccc1 | – | – | – | – | – | – | –
O=C(Nc1cccc(-c2nc3ccccc3s2)c1)c1ccc2c(c1)OCO2 | – | – | – | – | – | · | ·
CC(=O)N1N=C(c2ccc(C)cc2)OC1c1ccc(C(C)C)cc1 (stereo unspecified) | – | – | – | – | – | · | ·
COc1ccc(-c2cc3nc(NCc4ccc(C)cc4C)n(C)c(=O)c3s2)cc1OC | · | · | – | – | · | · | ·
CCOC(=O)C1(Cc2cccc(OC)c2)CCN(Cc2cnc(SC)nc2)CC1 | – | 93 | – | – | 59 | – | ?
O=C(CCc1nc(-c2ccccc2)no1)NCc1ccco1 | – | – | – | – | – | · | ·
O=c1[nH]cnc2sc3c(c12)CCN(Cc1ccccc1)C3 | – | – | – | ? | 62.4 | – | –
COc1cccc(S(=O)(=O)NCc2ccc(C(=O)N3CCN(c4ccccc4)CC3)cc2)c1 | – | 56.4 | – | ? | 59.4 | – | ?
CCc1ccc(-n2nc3cc(C)c(NC(=O)c4cc(Cl)ccc4OC)cc3n2)cc1 | – | · | · | · | – | · | ·
O=C(CCN1CCN(c2ccccc2)CC1)NNC(=O)c1cccc2ccccc12 | – | 85.3 | – | ? | 73.7 | ? | –
Cc1nn(-c2ccccc2)c2c1cc1c(=O)n(C)c(=O)nc-1n2-c1cccc(Cl)c1 | – | · | · | · | – | · | ·
O=C(CCN1CCN(c2ccccc2)CC1)NNC(=O)Cc1ccccc1Cl | – | 48 | – | – | 81 | – | –
SMILES | D2 PAM-1 | D2 antag | D2 PAM-2 | D2 ag-1 | D2 ag-2 | D3 arrestin ag | D2 ag-3
O=S(=O)(CC(O)(c1ccccc1)c1ccccc1)CC(O)(c1ccccc1)c1ccccc1 | · | · | – | – | · | · | ·
COc1ccccc1C(=O)N1CCC(N2CCN(c3ccccc3)CC2)CC1 | – | 69 | – | ? | 78 | ? | ?
CSCC[C@H](NC(=O)C1CCN(S(=O)(=O)c2ccc(C)cc2)CC1)C(=O)NC1CCS(=O)(=O)C1 (stereo partly specified) | – | – | – | – | 53 | – | –
COc1ccc(OC2C(=O)N(c3ccc(C)c(C)c3)C2c2ccc(OC)c(OC)c2)cc1 (stereo unspecified) | – | – | – | – | 54 | – | –
O=C(c1cccs1)N1CCC(C(=O)N2CCN(Cc3ccc4c(c3)OCO4)CC2)CC1 | – | 52.1 | – | ? | 67.5 | – | ?
Cc1ccc(-n2nc(C(=O)NC(C)C)c(=O)n(C)c2=O)cc1 | · | · | · | · | – | · | ·
CC(=O)c1cccc(Nc2ncnc3c2cnn3-c2cccc(Cl)c2)c1 | – | · | · | · | – | · | ·
COc1cccc(-n2cc(CNCc3cn(C)nc3-c3ccccc3F)cn2)c1 | – | 85 | – | 66 | 79 | 6.3µM | 13µM
CC(CSc1nnnn1-c1ccccc1)Cn1c(N2CCCC2)nc2c1c(=O)[nH]c(=O)n2C (stereo unspecified) | – | – | – | – | – | · | ·
Cc1cc(C)n(-c2nc(C)c(C)c(=O)n2CC(=O)Nc2ccc(OC(F)(F)F)cc2)n1 | – | · | · | · | · | · | ·
c1ccc(-c2ncc(CSc3nncn3-c3ccccc3)s2)cc1 | · | · | – | – | · | · | ·
NS(=O)(=O)c1ccc(CCNc2nc3c(-c4cccc(F)c4)nnn3c3ccc(Cl)cc23)cc1 | – | · | · | · | – | · | ·
COc1ccc(/C=C2\SC(=S)N(CCC(=O)N3CCCCC3)C2=O)cc1 | – | – | – | – | – | · | ·
CCN(C(=O)CSc1nc2ccccc2n1Cc1ccc(C(=O)OC)cc1)c1ccccc1 | – | · | · | · | – | · | ·
C/C(=C\c1ccccc1)CN1CCN(c2ccccc2F)CC1 | – | 67 | – | – | – | – | –
O=C(CCCc1nc(-c2ccccc2)no1)Nc1cccnc1 | · | · | – | – | · | · | ·
COc1cc(NC(=O)c2cc(-c3ccccc3)on2)cc(OC)c1OC | – | – | – | – | – | · | ·
Cc1cc(C)c2c(CC(=O)Nc3ccc(S(=O)(=O)N4CCCC(C)C4)cc3)coc2c1 (stereo unspecified) | – | · | · | · | – | · | ·
O=C(N1CCCCCC1)N1CCN(S(=O)(=O)c2ccccc2)CC1 | – | – | – | – | – | · | ·
COc1ccc(NC(=O)CC2C(=O)N(c3ccc(C)cc3)C(=O)N2Cc2ccc(C)cc2)cc1 (stereo unspecified) | – | · | · | · | – | · | ·
CN(CCCNC(=O)c1ccc(/C=N/O)nc1)CCCN(C)Cc1ccccc1 | – | – | – | – | – | · | ·
Cc1cccc(-c2noc(-c3cc(C(C)C)[nH]n3)n2)c1 | – | · | · | · | – | · | ·

High-throughput results as filed in PubChem.
